aDG glyco up = activators of alpha-DG glycosylation, primary screen, uHTS, Pro5-aDG cells, AlphaScreen | alpha-DG glycosylation AlphaScreen (IIH6); 0% Pro5, 100% B10-LARGE cell signal | activation, % at 10 µM | 360,000 compounds, 0.22% hits;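 active = activation of at least 8% versus controls, or a plate z-score of at least 8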;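 also: Pro5 are CHO cells carrying HIG-tagged alpha-DG that lacks glycosylation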
FAS-TE inh = FAS thioesterase domain inhibitors, primary screen, biochemical, fluorescence intensity, uHTS | Fatty acid synthase (Homo sapiens), P49327 | recombinant FAS-TE, OMFH fluorogenic substrate, fluorescence endpoint | inhibition, % at 15 µM | 360,000 compounds, 0.67% hits;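 active = compounds whose normalised, plate-corrected inhibition of enzyme fluorescence in the single-dose primary screen is 50% or more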;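 also: 0% = DMSO with enzyme and 100% = substrate without enzyme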
GC-B act = human GC-B receptor activators, primary screen, HEK293 GC-B cells, cGMP TR-FRET, EC30 CNP; 0% at EC30 CNP, 100% saturating CNP; activation, % at 10 µM; 370,000 compounds, 0.11% hits; AID 1920062, 2024;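 active = activation at 10 µM reaching about 35% in either raw or pattern-adjusted values, limit read from the data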
GC-A act = GC-A stimulated cGMP production enhancers – HEK293 GC-A cells, cGMP TR-FRET, EC30 ANP, primary screen | AID 1671463, 2021 | activation, % at 10 µM | Atrial natriuretic peptide receptor 1 (Homo sapiens), P16066 | 370,000 compounds, 0.14% hits | 0% at EC30 ANP, 100% saturating ANP; in the data active = activation above about 40%
Target sequence (P16066 whole entry, looked up): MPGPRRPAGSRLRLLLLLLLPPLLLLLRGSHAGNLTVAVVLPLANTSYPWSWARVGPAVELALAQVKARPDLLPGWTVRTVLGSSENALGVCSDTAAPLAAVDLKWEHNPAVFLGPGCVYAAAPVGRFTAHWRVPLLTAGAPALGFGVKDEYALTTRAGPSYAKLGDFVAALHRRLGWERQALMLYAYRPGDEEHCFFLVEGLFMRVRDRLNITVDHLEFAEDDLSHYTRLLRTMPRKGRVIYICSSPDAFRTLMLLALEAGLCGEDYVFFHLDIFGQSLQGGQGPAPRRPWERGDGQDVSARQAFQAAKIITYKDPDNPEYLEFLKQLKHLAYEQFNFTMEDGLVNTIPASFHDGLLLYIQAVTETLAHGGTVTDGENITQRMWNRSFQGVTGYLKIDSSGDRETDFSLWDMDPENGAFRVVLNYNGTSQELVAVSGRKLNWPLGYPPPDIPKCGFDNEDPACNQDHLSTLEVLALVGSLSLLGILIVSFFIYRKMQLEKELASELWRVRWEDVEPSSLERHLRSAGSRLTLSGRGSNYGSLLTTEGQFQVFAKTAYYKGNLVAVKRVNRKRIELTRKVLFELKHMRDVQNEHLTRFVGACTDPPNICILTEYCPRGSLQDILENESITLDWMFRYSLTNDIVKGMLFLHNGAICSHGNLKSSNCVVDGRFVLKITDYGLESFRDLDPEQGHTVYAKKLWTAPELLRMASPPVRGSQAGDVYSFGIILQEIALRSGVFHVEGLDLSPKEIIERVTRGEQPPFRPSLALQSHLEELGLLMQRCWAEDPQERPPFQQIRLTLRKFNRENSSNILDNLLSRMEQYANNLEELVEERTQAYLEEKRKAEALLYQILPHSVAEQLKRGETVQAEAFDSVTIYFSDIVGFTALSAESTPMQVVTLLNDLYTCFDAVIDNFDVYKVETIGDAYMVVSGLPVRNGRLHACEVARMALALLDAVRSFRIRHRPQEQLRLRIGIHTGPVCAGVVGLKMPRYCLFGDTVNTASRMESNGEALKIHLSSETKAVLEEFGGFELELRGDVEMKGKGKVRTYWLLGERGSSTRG
FAS-TE inh conf = FAS thioesterase domain inhibitors, confirmation, biochemical, fluorescence intensity, single concentration; shares compounds with FAS-TE inh; recombinant FAS-TE, OMFH fluorogenic substrate; inhibition, % at 15 µM; 2,300 compounds, 45% hits; AID 624325, 2012;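 active = compounds inhibiting the enzyme by at least 50% at 15 µM in any one of the replicates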;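 also: 0% = enzyme with DMSO only and 100% = wells lacking enzyme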
The depositor's hits bear a star; . = no result given. This is a sample that favours compounds with a hit; in the whole collection about 1.1% have one here.

SMILES | aDG glyco up | FAS-TE inh | GC-B act | GC-A act | FAS-TE inh conf
COc1ccccc1C(=O)Nc1ccc(S(=O)(=O)N2CCc3ccccc32)cc1 | -0.1 | 51.0* | -4.8 | -3.7 | 26.4
O=C1OCCN1C(=O)[C@H]1[C@H](c2ccc(F)cc2)C(c2ccc(F)cc2)=NN1c1ccc(Br)cc1 | 0.1 | 84.2* | . | . | 31.5
O=C(Nc1ccc(Cl)cc1)c1nc[nH]c1C(=O)NCCN(CCNC(=O)c1[nH]cnc1C(=O)Nc1ccc(Cl)cc1)CCNC(=O)c1[nH]cnc1C(=O)Nc1ccc(Cl)cc1 | -0.4 | 58.5* | . | . | 9.4
Cc1ccccc1Nc1nnc(SCC(=O)c2c(N)n(C)c(=O)n(C)c2=O)s1 | 0.2 | 6.2 | -6.2 | -0.7 | .
C#CC1c2ccccc2CCN1CC=C (stereo not drawn) | . | . | -1.9 | 0.6 | .
O=C1OCCN1C(=O)[C@H]1[C@H](c2ccccc2)C(c2cccc(Cl)c2)=NN1c1ccccc1 | 0.6 | 56.3* | . | . | 17.8
Nc1ncnc2c1ncn2[C@@H]1O[C@H](C(=O)NCCCN2CCCC2=O)[C@@H](O)[C@H]1O | -0.1 | -8.5 | 2.6 | 0.4 | .
N#CC(C#N)=C1SC(=Nc2ccccc2)C(=Nc2ccccc2)N1c1ccccc1 | 1.9 | 56.8* | -1.4 | 0.0 | 37.0
O=C(c1cccc(NS(=O)(=O)c2ccc(F)c(F)c2)c1)N1CCN(C(c2ccccc2)c2ccccc2)CC1 | 0.0 | 90.1* | 3.3 | 2.3 | 45.1
CCOC(=O)N1CCN(C(=O)C[C@H]2C[C@@]3(C(=O)OC)C(=C[C@H](C4CCCC4)O[C@@H]3C)N(CCc3ccc(OC)c(OC)c3)C2=O)CC1 | . | . | 0.2 | 3.0 | .
Cc1ccc(C(=O)N2CCC3(CC2)Oc2ccc(F)cc2C(=O)C32CC(c3ccc(Cl)cc3)=NO2)s1 (stereo not drawn) | 0.4 | 87.4* | 1.1 | -3.0 | 22.4
CCC(C)N(C(=O)CSc1nnc(-c2cc(OC)c(OC)c(OC)c2)o1)C(C)CC (stereo not drawn) | . | . | -3.8 | 2.0 | .
Cc1cccc(NC(=O)CNC(=O)COC(=O)c2ccc(C(C)(C)C)cc2)c1C | -0.2 | 63.8* | 3.5 | -1.8 | 51.3*
CCCCS(=O)(=O)N1C2=NC(C(=O)OCC)=C(C(=O)OCC)C3N(Cc4ccc(Br)cc4)c4ccccc4[C@]23C[C@H]1C(=O)OC (stereo partly drawn) | . | . | 11.9 | -0.9 | .
CCc1nc2c(OCc3ccc(Cl)cc3)cccn2c1N(C=O)Cc1ccccc1 | 0.6 | 63.8* | 1.9 | 1.2 | 71.2*
CC1(C)C([N+](=O)[O-])C(c2ccc(Cl)cc2)NC(c2ccc(Cl)cc2)C1[N+](=O)[O-] (stereo not drawn) | 0.5 | 65.6* | -1.7 | -6.7 | 37.4
CC(O)CNc1nc2sc3c(c2c(=O)n1CCc1ccccc1)CCCCC3 (stereo not drawn) | -0.6 | 47.0 | -5.6 | -0.5 | .
O=[N+]([O-])c1c(NCCCO)cc(SCc2ccco2)c2nonc12 | 0.3 | 15.5 | -2.4 | 7.1 | .
Cc1c(Cl)c([N+](=O)[O-])nn1CCCC(=O)Nc1cccc(Cl)c1 | -0.1 | 50.9* | -9.5 | -9.1 | 42.0*
O=C1C2ON(c3ccccc3)C(c3cccnc3)C2C(=O)N1c1ccc(Cl)c(Cl)c1 (stereo not drawn) | -0.2 | 60.2* | 1.2 | 4.1 | 60.4*
CC(C)CN1C(=O)C[C@@]2(C(=O)N(C)c3ccc(NS(=O)(=O)c4ccc(F)cc4)cc32)C1c1ccccc1 (stereo partly drawn) | . | . | -7.7 | -4.1 | .
COC(=O)c1ccc(C2c3c(oc4ccc(Cl)cc4c3=O)C(=O)N2CCN2CCOCC2)cc1 (stereo not drawn) | -0.1 | 54.2* | -7.0 | 4.0 | 61.5*
CC[C@@]12C(=O)N(c3ccccc3)C(=O)N1[C@H](c1cccc(C)c1)[C@@H]1C(=O)N(Cc3ccccc3)C(=O)[C@@H]12 | 0.1 | 3.4 | -11.1 | -7.6 | .
COc1cc([N+](=O)[O-])cc(/C=N/NC(=O)c2cncc(Br)c2)c1O | 0.2 | 58.6* | -2.0 | -7.5 | 70.6*
O=C(NC1CCCCN(Cc2ccc(Cl)cc2)C1=O)c1ccc(COc2ccccc2)cc1 (stereo not drawn) | . | . | 8.4 | 4.7 | .
SMILES | aDG glyco up | FAS-TE inh | GC-B act | GC-A act | FAS-TE inh conf
COc1ccc(-n2c(SCC(=O)NNC(=S)Nc3ccc(C)cc3)nnc2-c2ccccc2)cc1 | . | . | -12.5 | -9.5 | .
COC(=O)[C@]12CCCCC=C1N(Cc1ccc(OC)cc1)C(=O)[C@@H]2CC(=O)NCc1ccccc1 | . | . | 3.0 | 1.2 | .
COc1ccc(-c2csc(N3C(=N)SCC3=O)n2)cc1 | -0.2 | -10.3 | 0.1 | 7.3 | .
COc1ccc(Cl)cc1NC(=O)CN(C)C(=O)c1sc2ccccc2c1Cl | 0.5 | 51.4* | -6.8 | -7.5 | 34.8
CCCCCCN1CCS(=O)(=O)N(Cc2ccc(F)cc2)C(C(=O)OC)C1 (stereo not drawn) | . | . | -1.4 | 3.0 | .
Cc1cc2c(c(=O)o1)[C@@]1(C(=O)N(C)c3cc(Br)ccc31)C1=C(CCCC1=O)O2 | . | . | -1.5 | -4.2 | .
CCOC(=O)[C@]12CCCC=C1N(CCCOC)C(=O)[C@@H]2CC(=O)NCCCN1CCCC1=O | . | . | -1.4 | 1.2 | .
CCN(CC)C(=O)CC[C@H]1CC[C@]2(CCCN(S(=O)(=O)C3CCCCC3)C2)O1 | . | . | 7.0 | 2.8 | .
CCCNC(=O)N1[C@@H](CO)[C@H](c2ccc(C3=CCCC3)cc2)[C@@H]1CN(CC)S(=O)(=O)c1ccccc1[N+](=O)[O-] | . | . | 4.5 | -1.8 | .
COc1ccc(C(=O)OCC(=O)NCCCc2ccccc2)cc1[N+](=O)[O-] | -0.1 | 78.8* | 0.4 | -1.9 | 78.7*
CC(C)(C)N(Cc1ccccc1)C(=O)COC(=O)c1cccc([N+](=O)[O-])c1 | -0.1 | 77.4* | 0.6 | -3.2 | 41.5*
COc1ccc(CN2C(=O)COc3ccccc3C2c2nnnn2C2CCCCC2)cc1 (stereo not drawn) | . | . | -14.3 | -20.5 | .
O=C(Cn1c(-c2cncs2)nc2ccccc21)NCc1cccs1 | . | . | 6.8 | -1.0 | .
CCCCn1c(=NC(=O)c2ccco2)c(C(=O)OCC)cc2c(=O)n3cccc(C)c3nc21 | 1.0 | 55.8* | -3.7 | 9.8 | 26.6
CCOc1ccc(-n2c(SCC(=O)Nc3ccc4c(c3)OCCO4)nc3c(c2=O)SCC3)cc1 | 0.3 | 62.1* | 5.1 | 0.6 | 24.7
O=c1[nH]c(CN2CCN(S(=O)(=O)c3cccs3)CC2)nc2c(Br)cc(Br)cc12 | -0.1 | 55.1* | -4.4 | -4.9 | 38.2*
O=C1c2ccc(-c3ccc(F)cc3OCc3ccccc3)cc2S(=O)(=O)c2cccc(C(=O)N3CCCC3)c21 | 0.0 | 61.7* | . | . | -1.2
CC(C)(C)c1cc(Br)c(O)c(N=Nc2ccc(S(=O)(=O)N3CCOCC3)cc2)c1 | -0.5 | 83.6* | 1.7 | -2.2 | 49.1*
Cc1cccc(NC(=S)/N=C(\N)Nc2nc(C)c3ccccc3n2)c1 | 0.7 | 59.1* | -0.6 | -1.8 | 20.3
O=C(CSc1nc2ccccc2c(=O)n1-c1ccc(F)c(Cl)c1)Nc1ccc2c(c1)CCC2 | -0.3 | 61.0* | 2.1 | -1.4 | 15.2
O=S1(=O)c2c(cccc2N2CCC[C@@H]2CO)O[C@H]2CCN1C2 | . | . | 2.6 | 3.6 | .
